Source: ChEMBL document CHEMBL1961873, “Compounds: GSK PKIS; Assays: Nanosyn kinase panel” (2012)

Key:
[1] = target: 5'-AMP-activated protein kinase catalytic subunit alpha-2 (Homo sapiens) (UniProt P54646); details: at 1 µM
[2] = target: T1, NUAK family SNF1-like kinase 1 (Homo sapiens) (UniProt O60285); details: at 0.1 µM
T1 sequence (whole entry): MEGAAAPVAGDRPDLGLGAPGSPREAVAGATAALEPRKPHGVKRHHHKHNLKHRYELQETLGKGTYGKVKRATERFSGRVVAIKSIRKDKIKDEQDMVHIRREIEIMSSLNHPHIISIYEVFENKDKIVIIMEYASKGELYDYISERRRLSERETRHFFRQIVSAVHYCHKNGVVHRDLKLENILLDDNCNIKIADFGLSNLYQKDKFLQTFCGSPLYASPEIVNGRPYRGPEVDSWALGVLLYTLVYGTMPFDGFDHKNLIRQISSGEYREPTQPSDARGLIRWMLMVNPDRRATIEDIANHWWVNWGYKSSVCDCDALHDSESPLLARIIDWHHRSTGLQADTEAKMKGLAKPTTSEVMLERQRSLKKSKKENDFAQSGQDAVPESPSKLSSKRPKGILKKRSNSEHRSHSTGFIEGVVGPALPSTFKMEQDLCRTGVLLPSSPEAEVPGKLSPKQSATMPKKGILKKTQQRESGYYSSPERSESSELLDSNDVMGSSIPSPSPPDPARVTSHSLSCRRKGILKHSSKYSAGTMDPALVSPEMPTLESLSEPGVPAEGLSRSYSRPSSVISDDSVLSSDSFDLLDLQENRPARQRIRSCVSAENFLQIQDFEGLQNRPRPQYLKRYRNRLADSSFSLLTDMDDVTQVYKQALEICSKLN

[3] = target: T1, NUAK family SNF1-like kinase 1 (Homo sapiens); details: at 1 µM
[4] = target: T2, Serine/threonine-protein kinase BRSK1 (Homo sapiens) (UniProt Q8TDC3); details: at 0.1 µM
T2 sequence (whole entry): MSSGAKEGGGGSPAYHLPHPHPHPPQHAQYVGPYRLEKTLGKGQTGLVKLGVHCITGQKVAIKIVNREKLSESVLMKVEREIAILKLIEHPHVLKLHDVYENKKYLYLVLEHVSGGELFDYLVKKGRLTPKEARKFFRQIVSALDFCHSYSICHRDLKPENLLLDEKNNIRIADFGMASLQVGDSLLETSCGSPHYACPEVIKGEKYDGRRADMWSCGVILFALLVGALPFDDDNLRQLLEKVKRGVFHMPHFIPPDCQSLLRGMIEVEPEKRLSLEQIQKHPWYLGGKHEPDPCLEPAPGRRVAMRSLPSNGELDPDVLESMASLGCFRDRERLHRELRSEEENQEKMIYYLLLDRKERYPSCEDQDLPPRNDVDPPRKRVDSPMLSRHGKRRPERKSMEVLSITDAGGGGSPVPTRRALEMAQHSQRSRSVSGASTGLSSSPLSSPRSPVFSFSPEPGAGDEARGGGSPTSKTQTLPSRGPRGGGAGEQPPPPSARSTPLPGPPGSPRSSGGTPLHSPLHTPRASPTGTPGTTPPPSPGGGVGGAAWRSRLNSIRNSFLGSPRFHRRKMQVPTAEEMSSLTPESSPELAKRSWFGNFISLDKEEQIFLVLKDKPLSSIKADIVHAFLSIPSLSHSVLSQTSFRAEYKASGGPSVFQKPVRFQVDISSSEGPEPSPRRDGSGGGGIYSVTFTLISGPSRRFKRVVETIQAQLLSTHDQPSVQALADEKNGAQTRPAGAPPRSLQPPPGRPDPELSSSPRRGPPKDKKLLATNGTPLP

[5] = target: T2, Serine/threonine-protein kinase BRSK1 (Homo sapiens); details: at 1 µM
[6] = target: T3, Serine/threonine-protein kinase BRSK2 (Homo sapiens) (UniProt Q8IWQ3); details: at 0.1 µM
T3 sequence (whole entry): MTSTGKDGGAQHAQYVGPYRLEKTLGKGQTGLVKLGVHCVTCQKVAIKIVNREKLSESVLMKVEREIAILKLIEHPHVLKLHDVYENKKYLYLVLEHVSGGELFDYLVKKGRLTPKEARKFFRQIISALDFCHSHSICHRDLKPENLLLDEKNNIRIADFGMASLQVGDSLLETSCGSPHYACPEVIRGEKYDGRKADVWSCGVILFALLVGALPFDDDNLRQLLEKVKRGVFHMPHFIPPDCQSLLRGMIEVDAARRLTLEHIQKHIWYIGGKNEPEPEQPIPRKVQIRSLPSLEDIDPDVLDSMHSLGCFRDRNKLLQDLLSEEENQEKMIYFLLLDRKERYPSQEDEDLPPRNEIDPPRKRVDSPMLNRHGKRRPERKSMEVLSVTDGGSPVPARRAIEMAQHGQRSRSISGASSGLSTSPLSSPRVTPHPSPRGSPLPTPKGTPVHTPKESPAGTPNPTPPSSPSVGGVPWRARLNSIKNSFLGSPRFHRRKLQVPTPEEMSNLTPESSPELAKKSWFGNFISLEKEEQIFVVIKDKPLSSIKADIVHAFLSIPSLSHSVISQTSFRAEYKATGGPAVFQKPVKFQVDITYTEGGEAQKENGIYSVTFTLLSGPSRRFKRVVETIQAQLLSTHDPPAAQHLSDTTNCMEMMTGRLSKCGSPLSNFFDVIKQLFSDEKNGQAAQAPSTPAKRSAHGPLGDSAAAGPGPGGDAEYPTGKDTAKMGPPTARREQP

[7] = target: T3, Serine/threonine-protein kinase BRSK2 (Homo sapiens); details: at 1 µM
[8] = target: Calcium/calmodulin-dependent protein kinase type 1D (Homo sapiens) (UniProt Q8IU85); details: at 0.1 µM
Chain of Calcium/calmodulin-dependent protein kinase type 1D (Homo sapiens) (Q8IU85 whole entry, looked up): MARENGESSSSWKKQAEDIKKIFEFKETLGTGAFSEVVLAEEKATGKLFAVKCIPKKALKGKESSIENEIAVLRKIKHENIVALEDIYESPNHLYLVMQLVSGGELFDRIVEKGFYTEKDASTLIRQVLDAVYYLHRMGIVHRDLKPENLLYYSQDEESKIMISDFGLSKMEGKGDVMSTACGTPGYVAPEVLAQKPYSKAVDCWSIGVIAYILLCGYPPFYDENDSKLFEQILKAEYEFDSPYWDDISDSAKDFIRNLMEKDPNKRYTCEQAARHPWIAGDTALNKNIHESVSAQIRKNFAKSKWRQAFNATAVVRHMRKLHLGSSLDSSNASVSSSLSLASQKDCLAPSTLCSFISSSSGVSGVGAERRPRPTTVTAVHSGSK

[9] = target: Calcium/calmodulin-dependent protein kinase type 1D (Homo sapiens) (UniProt Q8IU85); details: at 1 µM
[10] = target: Calcium/calmodulin-dependent protein kinase type II subunit alpha (Homo sapiens) (UniProt Q9UQM7); details: at 0.1 µM
Chain of Calcium/calmodulin-dependent protein kinase type II subunit alpha (Homo sapiens) (Q9UQM7 whole entry): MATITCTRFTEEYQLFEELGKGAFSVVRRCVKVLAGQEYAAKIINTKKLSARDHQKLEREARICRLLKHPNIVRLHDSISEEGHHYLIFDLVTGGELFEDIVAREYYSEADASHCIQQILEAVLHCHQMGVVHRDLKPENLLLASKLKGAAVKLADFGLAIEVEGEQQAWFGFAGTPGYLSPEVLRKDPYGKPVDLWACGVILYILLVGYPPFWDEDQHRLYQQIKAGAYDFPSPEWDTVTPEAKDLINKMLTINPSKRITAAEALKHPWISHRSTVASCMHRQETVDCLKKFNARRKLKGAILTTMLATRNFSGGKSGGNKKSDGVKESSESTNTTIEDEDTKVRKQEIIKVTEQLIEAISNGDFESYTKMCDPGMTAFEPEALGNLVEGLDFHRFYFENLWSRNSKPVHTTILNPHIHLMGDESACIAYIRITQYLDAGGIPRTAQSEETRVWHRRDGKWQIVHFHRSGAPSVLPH

[11] = target: Calcium/calmodulin-dependent protein kinase type II subunit alpha (Homo sapiens) (UniProt Q9UQM7); details: at 1 µM
[12] = target: Calcium/calmodulin-dependent protein kinase type II subunit delta (Homo sapiens) (UniProt Q13557); details: at 0.1 µM
Chain of Calcium/calmodulin-dependent protein kinase type II subunit delta (Homo sapiens) (Q13557 whole entry): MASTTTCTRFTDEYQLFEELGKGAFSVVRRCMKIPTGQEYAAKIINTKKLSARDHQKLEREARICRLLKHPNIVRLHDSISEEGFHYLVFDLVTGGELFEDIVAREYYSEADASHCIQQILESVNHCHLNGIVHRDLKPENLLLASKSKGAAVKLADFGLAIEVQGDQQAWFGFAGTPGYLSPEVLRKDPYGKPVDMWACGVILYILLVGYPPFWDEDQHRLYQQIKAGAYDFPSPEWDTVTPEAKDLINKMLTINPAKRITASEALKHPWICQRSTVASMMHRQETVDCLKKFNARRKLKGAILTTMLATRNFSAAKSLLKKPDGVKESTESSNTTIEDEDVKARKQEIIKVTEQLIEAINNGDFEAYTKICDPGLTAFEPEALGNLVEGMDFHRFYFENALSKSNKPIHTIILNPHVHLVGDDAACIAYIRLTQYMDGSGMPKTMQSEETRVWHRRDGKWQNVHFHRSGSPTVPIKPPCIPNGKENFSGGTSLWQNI

[13] = target: Calcium/calmodulin-dependent protein kinase type II subunit delta (Homo sapiens) (UniProt Q13557); details: at 1 µM
[14] = target: T4, Calcium/calmodulin-dependent protein kinase type IV (Homo sapiens) (UniProt Q16566); details: at 0.1 µM
T4 sequence (whole entry): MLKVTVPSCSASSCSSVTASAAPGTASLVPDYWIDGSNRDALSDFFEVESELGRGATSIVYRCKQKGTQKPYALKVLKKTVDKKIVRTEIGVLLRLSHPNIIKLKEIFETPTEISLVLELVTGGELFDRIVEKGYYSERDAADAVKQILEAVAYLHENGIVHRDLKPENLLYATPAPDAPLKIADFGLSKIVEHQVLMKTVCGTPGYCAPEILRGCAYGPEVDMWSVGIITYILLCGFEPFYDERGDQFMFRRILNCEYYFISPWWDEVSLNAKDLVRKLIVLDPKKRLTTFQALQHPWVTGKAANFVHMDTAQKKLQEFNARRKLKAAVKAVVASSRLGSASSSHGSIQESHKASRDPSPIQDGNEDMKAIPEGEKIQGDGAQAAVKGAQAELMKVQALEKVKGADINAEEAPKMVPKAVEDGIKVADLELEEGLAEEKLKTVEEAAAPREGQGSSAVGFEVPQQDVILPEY

[15] = target: T4, Calcium/calmodulin-dependent protein kinase type IV (Homo sapiens); details: at 1 µM
[16] = target: T5, Serine/threonine-protein kinase Chk1 (Homo sapiens) (UniProt O14757); details: at 0.1 µM
T5 sequence (whole entry): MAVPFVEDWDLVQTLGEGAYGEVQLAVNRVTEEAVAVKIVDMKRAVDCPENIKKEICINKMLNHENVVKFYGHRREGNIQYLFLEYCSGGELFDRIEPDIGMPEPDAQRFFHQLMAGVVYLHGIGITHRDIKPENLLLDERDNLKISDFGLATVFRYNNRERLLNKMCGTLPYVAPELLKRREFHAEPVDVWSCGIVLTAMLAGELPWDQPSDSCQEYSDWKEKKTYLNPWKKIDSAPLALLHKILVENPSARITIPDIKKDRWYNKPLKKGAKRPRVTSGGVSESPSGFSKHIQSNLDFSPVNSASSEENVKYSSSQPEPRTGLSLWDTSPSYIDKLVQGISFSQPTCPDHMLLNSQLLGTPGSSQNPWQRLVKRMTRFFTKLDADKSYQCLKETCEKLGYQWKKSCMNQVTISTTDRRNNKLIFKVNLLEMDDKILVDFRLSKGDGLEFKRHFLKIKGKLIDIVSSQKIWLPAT

[17] = target: T5, Serine/threonine-protein kinase Chk1 (Homo sapiens); details: at 1 µM
[18] = target: Serine/threonine-protein kinase Chk2 (Homo sapiens) (UniProt O96017); details: at 0.1 µM
Chain of Serine/threonine-protein kinase Chk2 (Homo sapiens) (O96017 whole entry): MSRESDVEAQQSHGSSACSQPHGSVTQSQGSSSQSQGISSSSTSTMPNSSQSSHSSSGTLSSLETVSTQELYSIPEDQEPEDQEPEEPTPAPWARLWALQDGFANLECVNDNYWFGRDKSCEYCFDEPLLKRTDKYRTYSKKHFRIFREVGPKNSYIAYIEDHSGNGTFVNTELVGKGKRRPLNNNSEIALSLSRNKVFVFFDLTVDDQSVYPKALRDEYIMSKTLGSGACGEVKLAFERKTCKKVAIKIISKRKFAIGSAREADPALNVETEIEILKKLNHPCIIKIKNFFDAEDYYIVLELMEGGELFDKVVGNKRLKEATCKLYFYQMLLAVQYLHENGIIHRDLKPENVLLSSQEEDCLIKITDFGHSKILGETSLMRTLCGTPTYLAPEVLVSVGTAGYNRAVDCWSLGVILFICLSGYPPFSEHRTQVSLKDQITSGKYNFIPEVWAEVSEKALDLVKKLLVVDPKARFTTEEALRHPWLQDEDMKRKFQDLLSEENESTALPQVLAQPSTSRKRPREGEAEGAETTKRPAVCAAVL

[19] = target: Serine/threonine-protein kinase Chk2 (Homo sapiens) (UniProt O96017); details: at 1 µM
[20] = target: Death-associated protein kinase 1 (Homo sapiens) (UniProt P53355); details: at 0.1 µM;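 further: reported figure is the mean inhibition of DAPK1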
Chain of Death-associated protein kinase 1 (Homo sapiens) (P53355 whole entry, looked up): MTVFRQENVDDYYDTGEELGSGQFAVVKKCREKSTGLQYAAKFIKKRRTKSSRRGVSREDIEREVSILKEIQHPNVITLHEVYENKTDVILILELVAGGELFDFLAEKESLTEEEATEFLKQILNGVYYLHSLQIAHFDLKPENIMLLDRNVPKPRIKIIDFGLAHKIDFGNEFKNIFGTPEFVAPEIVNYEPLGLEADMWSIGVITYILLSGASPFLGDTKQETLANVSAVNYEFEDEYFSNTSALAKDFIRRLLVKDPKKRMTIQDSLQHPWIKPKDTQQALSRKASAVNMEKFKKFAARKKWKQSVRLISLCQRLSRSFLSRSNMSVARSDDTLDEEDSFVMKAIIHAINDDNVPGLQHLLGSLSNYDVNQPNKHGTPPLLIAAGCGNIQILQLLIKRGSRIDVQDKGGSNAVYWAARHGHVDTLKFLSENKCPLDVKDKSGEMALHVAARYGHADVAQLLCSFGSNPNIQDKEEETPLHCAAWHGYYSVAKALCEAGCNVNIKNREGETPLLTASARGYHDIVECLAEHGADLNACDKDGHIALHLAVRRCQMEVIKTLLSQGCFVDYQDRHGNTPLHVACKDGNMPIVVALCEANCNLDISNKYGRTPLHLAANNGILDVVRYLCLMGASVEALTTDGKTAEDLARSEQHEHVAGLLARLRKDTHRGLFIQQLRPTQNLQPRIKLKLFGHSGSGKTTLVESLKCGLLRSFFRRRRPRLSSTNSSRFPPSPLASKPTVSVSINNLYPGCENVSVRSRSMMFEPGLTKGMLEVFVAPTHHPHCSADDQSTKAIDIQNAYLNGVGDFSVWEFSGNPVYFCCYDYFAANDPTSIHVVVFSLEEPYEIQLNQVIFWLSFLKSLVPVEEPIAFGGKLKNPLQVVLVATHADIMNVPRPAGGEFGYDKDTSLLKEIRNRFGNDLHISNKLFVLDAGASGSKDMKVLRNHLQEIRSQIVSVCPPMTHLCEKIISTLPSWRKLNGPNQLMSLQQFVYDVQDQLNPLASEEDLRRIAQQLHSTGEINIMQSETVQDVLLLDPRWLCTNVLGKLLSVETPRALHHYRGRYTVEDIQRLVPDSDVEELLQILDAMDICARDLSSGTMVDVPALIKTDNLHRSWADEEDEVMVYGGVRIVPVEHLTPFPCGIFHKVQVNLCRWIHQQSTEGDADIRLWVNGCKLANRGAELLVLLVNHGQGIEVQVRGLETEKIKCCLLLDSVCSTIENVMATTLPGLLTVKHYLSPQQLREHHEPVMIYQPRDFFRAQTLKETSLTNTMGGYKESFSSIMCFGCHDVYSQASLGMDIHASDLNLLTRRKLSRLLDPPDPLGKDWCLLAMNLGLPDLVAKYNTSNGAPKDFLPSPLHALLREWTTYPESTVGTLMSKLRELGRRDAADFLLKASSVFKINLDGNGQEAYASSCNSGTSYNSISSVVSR

Chain of 5'-AMP-activated protein kinase catalytic subunit alpha-2 (Homo sapiens) (P54646 whole entry, looked up): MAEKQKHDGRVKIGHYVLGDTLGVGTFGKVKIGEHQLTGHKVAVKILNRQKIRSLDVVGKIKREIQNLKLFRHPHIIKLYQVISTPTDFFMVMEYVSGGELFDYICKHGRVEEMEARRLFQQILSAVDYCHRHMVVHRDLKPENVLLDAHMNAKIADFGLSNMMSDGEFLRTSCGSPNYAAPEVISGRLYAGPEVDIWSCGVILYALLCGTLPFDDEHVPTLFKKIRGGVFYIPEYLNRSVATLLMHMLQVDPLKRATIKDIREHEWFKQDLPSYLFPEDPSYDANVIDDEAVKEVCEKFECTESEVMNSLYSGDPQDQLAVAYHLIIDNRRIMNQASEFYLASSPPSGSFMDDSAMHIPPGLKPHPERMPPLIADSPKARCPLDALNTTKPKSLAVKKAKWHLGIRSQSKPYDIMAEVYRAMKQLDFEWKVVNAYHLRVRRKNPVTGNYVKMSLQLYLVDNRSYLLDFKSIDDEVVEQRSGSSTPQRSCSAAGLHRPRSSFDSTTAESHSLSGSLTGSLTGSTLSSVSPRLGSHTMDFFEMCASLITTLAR

Work on CC(C)(CO)CNC(=O)c1ccc2c(c1)/C(=N/Nc1ccc(S(N)(=O)=O)cc1)C(=O)N2 yielded an inhibition [1] of 33.7%, an inhibition [2] of 19.7% and an inhibition [3] of 58.6%. For the same molecule, the inhibition [4] was 6.46%, the inhibition [5] was 37.7% and the inhibition [6] was 11.6%. It also gave an inhibition [7] of 52.2%, an inhibition [8] of 0.39% and an inhibition [9] of 1.92%. For the same molecule, the inhibition [10] was -0.2%, the inhibition [11] was 4.28% and the inhibition [12] was 0.61%. It also gave an inhibition [13] of 12.2%, an inhibition [14] of 0.55% and an inhibition [15] of -0.51%. The inhibition [16] was 0.39%, the inhibition [17] was -3.69% and the inhibition [18] was -0.89%. For the same molecule, the inhibition [19] was 5.93% and the inhibition [20] was -0.17%.

CCCN(CCS(C)(=O)=O)Cc1ccc(-c2ccc3ncnc(Nc4ccc(OCc5cccc(F)c5)c(Cl)c4)c3c2)o1 was tested, and the inhibition [1] was 2.91%, the inhibition [2] was -7.52% and the inhibition [3] was 4.57%. The inhibition [4] was 1.22%, the inhibition [5] was 3.8% and the inhibition [6] was 1.68%. For the same molecule, the inhibition [7] was 7.08%, the inhibition [8] was 0.15% and the inhibition [9] was 1.73%. For the same molecule, the inhibition [10] was 0.86%, the inhibition [11] was 0.76% and the inhibition [12] was 1.58%. For the same molecule, the inhibition [13] was 1.84%, the inhibition [14] was 1.01% and the inhibition [15] was 2.17%. It also gave an inhibition [16] of 7.57%, an inhibition [17] of 6.58% and an inhibition [18] of 5.44%. The inhibition [19] was 6.1% and the inhibition [20] was 8.24%.

CCCN1CCC(c2ccc(Nc3nc(Nc4cc(F)ccc4C(N)=O)c4cc[nH]c4n3)c(OC)c2)CC1 showed an inhibition [1] of 13.2%, an inhibition [2] of 31.8% and an inhibition [3] of 62.8%. For the same molecule, the inhibition [4] was 0.82%, the inhibition [5] was 2.49% and the inhibition [6] was 2.24%. For the same molecule, the inhibition [7] was 6.88%, the inhibition [8] was 22.9% and the inhibition [9] was 71.5%. It also gave an inhibition [10] of 8.79%, an inhibition [11] of 43.6% and an inhibition [12] of 20.9%. It also gave an inhibition [13] of 71%, an inhibition [14] of 7.54% and an inhibition [15] of 37.9%. The inhibition [16] was 0.91%, the inhibition [17] was 10.7% and the inhibition [18] was 58.3%. For the same molecule, the inhibition [19] was 80.9% and the inhibition [20] was 3.52%.

Cc1ccc2c(-c3ccnc(Nc4ccccc4)n3)c(-c3ccc(F)cc3)nn2n1 was tested, and the inhibition [1] was 3.36%, the inhibition [2] was 1.74% and the inhibition [3] was 6.31%. It also gave an inhibition [4] of 1.47%, an inhibition [5] of 1.77% and an inhibition [6] of 1.27%. The inhibition [7] was 0.62%, the inhibition [8] was 0.93% and the inhibition [9] was 1.34%. For the same molecule, the inhibition [10] was 4.27%, the inhibition [11] was 4.16% and the inhibition [12] was 3.9%. It also gave an inhibition [13] of 4.15%, an inhibition [14] of -0.02% and an inhibition [15] of 1.87%. For the same molecule, the inhibition [16] was 2.71%, the inhibition [17] was 4.19% and the inhibition [18] was 2.15%. It also gave an inhibition [19] of 2.4% and an inhibition [20] of 3.42%.

With c1cc(-c2cnn3nc(N4CCOCC4)ccc23)nc(NC2CC2)n1 the inhibition [1] was 7.62%, the inhibition [2] was 5.42% and the inhibition [3] was 25.6%. For the same molecule, the inhibition [4] was 2.4%, the inhibition [5] was 6.62% and the inhibition [6] was 3.67%. It also gave an inhibition [7] of 7.84%, an inhibition [8] of 1.69% and an inhibition [9] of 2.68%. For the same molecule, the inhibition [10] was 4.7%, the inhibition [11] was 6.53% and the inhibition [12] was 3.77%. The inhibition [13] was 9.6%, the inhibition [14] was 1.3% and the inhibition [15] was 2.07%. The inhibition [16] was 3.63%, the inhibition [17] was 1.64% and the inhibition [18] was 3.07%. It also gave an inhibition [19] of 7.4% and an inhibition [20] of 3.51%.

COc1ccc(-c2cc(-c3c[nH]nc3-c3ccccn3)ccn2)cc1 was tested, and the inhibition [1] was 3.44%, the inhibition [2] was -7.35% and the inhibition [3] was 2.48%. For the same molecule, the inhibition [4] was -0.01%, the inhibition [5] was 2.6% and the inhibition [6] was 2.08%. It also gave an inhibition [7] of 3.41%, an inhibition [8] of 0.05% and an inhibition [9] of -1.05%. For the same molecule, the inhibition [10] was 4.66%, the inhibition [11] was 6.7% and the inhibition [12] was 3.82%. It also gave an inhibition [13] of 3.97%, an inhibition [14] of -2.15% and an inhibition [15] of -3.38%. The inhibition [16] was 3.08%, the inhibition [17] was 6.57% and the inhibition [18] was 3.42%. It also gave an inhibition [19] of 4.49% and an inhibition [20] of 5.21%.
